Laboratory results taken from the supplement of paper PMC11417369.
In all, about 25,000 sequences were measured (“ln(normalized median fluorescence intensity)”: median about 9.3, highest 2% from about 10 on). This is one part of a sample in which the highest values are shown more often than they occur.

What follows are sequences tested on PF3D7_0420300 AP2 domain 1 (GST-tagged) (assay: gcPBM binding intensity (ln(normalized median fluorescence intensity)); higher = stronger DNA binding).
Procedure, shortened: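 An Agilent 4 × 180k array of primer-extended double-stranded 36-bp intergenic genomic probes, with negative controls, was incubated for 1 h with GST-tagged P. falciparum DNA-binding domains expressed in E. coli. Alexa488 anti-GST antibody detected bound protein, scanned at 488 nm. Binding intensity is the highest Masliner-normalised natural-log median intensity across replicate spots of either probe orientation.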

| Sequence | gcPBM binding intensity (ln) |
| --- | --- |
| TATATATTATATATATGTACTTATTCATATATATAA [XGTACX_site3860] | 9.06 |
| ATTCATCTATTTTGTAGTACTAAATATATATCTACT [XGTACX_site8790] | 9.46 |
| ATGCTATATTAAAAACGTACAAACTGTTTAGAAAAA [XGTACX_site8943] | 9.12 |
| AAAAAAAAAGTATTATGTACATAAAAATAAAAAAAT [XGTACX_site4166] | 9.42 |
| CAAAAACATACCTACACACACAATATGTATAAATAA [CACACA_site7617] | 10 |
| TTTTATATATTATATACACACATATATATATATATA [CACACA_site2999] | 9.29 |
| ATTATATTATATTATACATGCATAATATTATATAAA [TGCATGCA_site647] | 9.17 |
| TATAAATATACACCCACACACATATATATATATATA [CACACA_site3745] | 9.66 |
| TTTTACAAATATTACTGTACACATTTTCATATAATT [XGTACX_site17] | 9.49 |
| ACCTATATAAATTATACACACAAATATAAATATATA [CACACA_site2843] | 9.66 |
| TAATTATGCCAACACACACACACACCCAACTAAAAA [CACACA_site8823] | 10.2 |
| TAATTCTTGTAAAATGTGCGCAGTAGATATAGTTTT | 9.27 |
| TTACAAATAATTTGTTGTACGCTTTTTTTCTTTTTT [XGTACX_site7199] | 9.48 |
| AATATATACATACATACATGCATACATATATATAAC [TGCATGCA_site371] | 9.37 |
| ATATATAAAATTATATGTACATATATCTATTTATAA [XGTACX_site3713] | 9.04 |
| CATACACAGAAACACACACACATATATACATATATA [CACACA_site1094] | 10.1 |
| AATAAATAAATATATACACACATATATATATAATAT [CACACA_site921] | 9.6 |
| TTATATATAATATATACACACACATGTATATATAAA [CACACA_site8603] | 9.45 |
| TTTGGCTAGTCAAGTTGTACAAAAAAAAAAAAAAAA [XGTACX_site8382] | 8.58 |
| GTAATACCCAAACACACACACATACCCATATATATA [CACACA_site5510] | 10 |
| TTCTATATTTTAGCTGATAATATTATGAGCTTCACT [XGTACX_negctrl_site427] | 9.08 |
| AGCTATAATAAATATACACACATATATAAATATGTA [CACACA_site6583] | 9.37 |

| Sequence | gcPBM binding intensity (ln) |
| --- | --- |
| TTTGAAGGAAGGGGGGGAGGGGCCATAACAAAGGAA [GTGCAC_negctrl_site408] | 10.4 |
| AAATAAAAAACAGTGGCACACATTATGTATCCACCT [CACACA_site3756] | 9.32 |
| TTCATTAAAACGAATACACACATAAATATATAAAAG [CACACA_site4824] | 9.62 |
| AAAAAAAAAAGACACACACACAAATACAAATACATA [CACACA_site6334] | 10 |
| AGGATACACGGACACACACACATATATATATATATA [CACACA_site4654] | 9.9 |
| ATATTATAGATATACACACACACATGCATGCACATA [CACACA_site6203] | 10.1 |
| CATATTTTTTCTTAAACACACACATATATATATATA [CACACA_site8920] | 9.61 |
| TATATTTAATTATTATGTACTTATAATTTTTGAAAG [XGTACX_site8548] | 8.95 |
| CGCGCCCAGAAACACACACACACACCGATATATATA [CACACA_site5250] | 10.3 |
| CATATATACACATACACACACACACGGACACGCACA [CACACA_site6910] | 10.2 |
| TATTAAACTGGACACACACACACACCCATATATAAA [CACACA_site4579] | 10.2 |
| AGAGTATATAAAGTAACACACAATAAAATAAAATAA [CACACA_site2328] | 9.82 |
| CGAACAAACAAATAAACACACAAAAAAAAATATATA [CACACA_site1825] | 9.61 |
| AAAAAAAACAAATACACACGCACACCGAAAAAAAAA [CACACA_site803] | 10 |
| AACAAAATAAAACACACACACAAATGTACATATATA [CACACA_site2424] | 10.2 |
| ATAAAATATTTTTGAACATGCAGGTAAAAAATAAAA [TGCATGCA_site1019] | 9.27 |
| ACCTACATAACATACACACGCATATATATAATTTTA [CACACA_site2847] | 9.64 |
| TATAAATATATATACACACACACATTAATACATATA [CACACA_site3488] | 10.2 |
| TTTATTTAATTCATTGCATGTAATTTTTGTGTCCAC [TGCATGCA_site677] | 9.21 |
| AAAAAAAAAAAAAAGGTGCATACTTTGAATTAATAT [GTGCAC_site9401] | 9.2 |
| AATAGTAAAAGATATACACACACCAAAAAATATAAT [CACACA_site5293] | 9.99 |
| TTTCGATTAAAAATTGTACAATATAAGGAGCACACA [GTGCAC_negctrl_site476] | 9.31 |

| Sequence | gcPBM binding intensity (ln) |
| --- | --- |
| TAAAAATATATATGATTGCACTTAGGACAATATATA | 9.14 |
| TTACCATAAGTATGTGGTACACTTTAAATGAAGATA [XGTACX_site6972] | 8.88 |
| ATAACAAAATAAAACACACACACAAATGTACATATA [CACACA_site2425] | 10.3 |
| AACATAATAAAAATGGATATAATTCAAAGTTTGTAA [TGCATGCA_negctrl_site529] | 9.25 |
| GCACAAATATATATATATATATATATATATATATAT [GTGCAC_negctrl_site661] | 9.06 |
| AGTATAAAAATAAGCACACACACAAATATATATTTA [CACACA_site923] | 10.2 |
| AGTATACACAGACACACACACACATATATATATATA [CACACA_site8510] | 10.2 |
| TATAAAAGGAAACACACACACATATATATATATATA [CACACA_site939] | 9.74 |
| TAAAAAAGAACAGAAACACACAAATAAAATAAAATT [CACACA_site1758] | 10 |
| AAAAAAAAAAAAAACACACACACACCCATAAATATA [CACACA_site151] | 9.88 |
| ATAAATTCATTATATTGTACAAACAAATGAAAAAAA [XGTACX_site8304] | 9.09 |
| ATAATATGAAAACACACACACACACTAGAAAAAAAA [CACACA_site5153] | 10.3 |
| ATATATGGGGCGCAGGAAAAGAGTTTTGGAAATAAA [CACACA_negctrl_site1265] | 9.2 |
| AAAAAAAAAAAAAACACACATACATACATACATATA [CACACA_site4121] | 9.74 |
| TAAAAGTTGAAGCACACACACAAAAGAAATACAATA [CACACA_site6649] | 10.1 |
| TAAAGTATTACAACCACACACACACCGATATATTAT [CACACA_site9382] | 9.99 |
| CATATACATACACATACACACATACACCCATACACA [CACACA_site8514] | 9.77 |
| TACCCTGATCGGCATGCATGTAAGTAACAAATATAT [TGCATGCA_site153] | 9.22 |
| TATAAATAAAGACACACACACACACCGTATAATTAC [CACACA_site7829] | 10.2 |
| AAAATAATAAATAAATGTACATATATATATATATAT [XGTACX_site3078] | 9.1 |
| CAAGCACACGGACACACACACACACGCGCACGCACA [CACACA_site6307] | 10.2 |
| TATATCTCATAGTATACACACACACCCACCCACATA [CACACA_site8513] | 10.3 |

| Sequence | gcPBM binding intensity (ln) |
| --- | --- |
| AGGCTCATTTTTTTTAGTACATCAAAAAAAAAAAAA [TGCATGCA_negctrl_site591] | 8.7 |
| TATAACATAGGACACACACACATACATACACAAAAA [CACACA_site5062] | 10.2 |
| CTTATTATTATATGGGTGCTCATATTTTTCTTTTTT [GTGCAC_site9723] | 9.4 |
| TATATATTATTTAAAACACACAAAAAAAAAAATTAT [CACACA_site89] | 9.59 |
| TTAAAATATACATAAACACACACAAAACGTTTAAGA [CACACA_site8267] | 9.9 |
| TATATATACACACACACATGCATGCCGATATATATA [TGCATGCA_site29] | 10.2 |
| TATACAGACAGACACACACACATATATATATATATA [CACACA_site1734] | 9.82 |
| ACAATAAACATATATACACACACAAAAAAAAAAACA [CACACA_site8033] | 10.3 |
| AAGTAAAAAAATAGCACACACACAAAAACACCCACA [CACACA_site1291] | 10 |
| CTAGCAAATACATACACACACACACCGATACAGATA [CACACA_site5853] | 10.2 |
| TACATATACAGACACACACACACACCCCCACAAAAA [CACACA_site495] | 10.3 |
| TGTAGATATTATATATGTACGCATATGAAATATATA [XGTACX_site1586] | 9.09 |
| TACAATATTTTGAGACGTACATATATACATTTACAT [XGTACX_site5880] | 9.24 |
| AAAATTCATAAATACACACACGCACATATATATATA [CACACA_site4227] | 9.88 |
| ATAAATATTAAAAGTACACACAGATACACTAATTAT [CACACA_site1808] | 9.75 |
| TTTTTATATTTTATTAGTACTTATTATATATATAAT [XGTACX_site4900] | 9.26 |
| TATAAAAATAAGCACACACACAAATATATATTTATT [CACACA_site922] | 10.1 |
| AATATATAAACATATACACACAAAAACATATATATA [CACACA_site4855] | 10 |
| TAAATACAGACATACACACATACACCCACATATATA [CACACA_site547] | 9.95 |
| AAATAAAACAAACACACACACACATACACAAAAAAA [CACACA_site3849] | 10.2 |
| TAGTTATCACATTGCACACACATTTCCTTTTACATT [CACACA_site7589] | 10 |
| TCATAAATGAAACACACACACACATCTGGATACCCC [CACACA_site3332] | 10.1 |
